The text below walks through data of PubChem BioAssay (NCATS).

Where “and” joins values, the source holds several entries; their conditions need not be identical. Equal entries are not always repeated. Records with an inconclusive call do not appear. Calls of active or inactive are those of the source. The call rests on the fitted dose curve; in most records, active means well fitted curve in the direction sought with a large enough effect; inconclusive means small, poorly fitted or top-dose-only effect, or another doubt; inactive means no such curve, though single readings can be large; an effect the other way counts as inactive or inconclusive.

Assay [1] in a line: qHTS of pediatric cancer cell lines to identify multiple opportunities for drug repurposing: Primary screen for SJ-GBM2 cells (AID 1347091). Further: potency means the concentration at half of the fitted maximal effect. Summed up: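 Eight- or eleven-point concentration series, 48 h treatment at 37 degrees C in growth media; readout CellTiter-Glo luminescence. Potency and efficacy were taken from the concentration-response curves.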
Assay [2] in a line: qHTS of pediatric cancer cell lines to identify multiple opportunities for drug repurposing: Primary screen for A673 cells (AID 1347092). Further: nearly all actives have a fitted effect of over 45% in size. Further: potency means the concentration at half of the fitted maximal effect. In outline: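 Luminescence from CellTiter-Glo, taken after 15 min at room temperature, served as the proxy for metabolically active cells following 48 h treatment. Both potency and efficacy were taken from curves fitted to the titration data.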

A short description of assay [3]: qHTS of pediatric cancer cell lines to identify multiple opportunities for drug repurposing: Primary screen for SK-N-MC cells (AID 1347093). Further: potency means the concentration at half of the fitted maximal effect. In outline: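 Metabolically active cells were quantified by ATP-dependent luminescence (CellTiter-Glo, 15 min at room temperature) following 48 h treatment. Cells had been plated at 500-1,000 per well and settled for 5 h beforehand.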

A short description of assay [4]: qHTS of pediatric cancer cell lines to identify multiple opportunities for drug repurposing: Primary screen for BT-37 cells (AID 1347094). Further: potency means the concentration at half of the fitted maximal effect. In outline:
(§1)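 Viability was measured as metabolically active cells after 48 hours of treatment, read by CellTiter-Glo luminescence. Compounds were tested at multiple final concentrations, giving concentration-response curves.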

The nature of assay [5]: qHTS of pediatric cancer cell lines to identify multiple opportunities for drug repurposing: Primary screen for NB-EBc1 cells (AID 1347095). In outline: as §1
Assay [6] is described as follows: qHTS of pediatric cancer cell lines to identify multiple opportunities for drug repurposing: Primary screen for U-2 OS cells (AID 1347096). Further: nearly all actives have a fitted effect of over 50% in size. Summed up: (§2)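 Cells (500-1,000/well) in growth media were settled 5 h at 37 degrees C, then given compounds for 48 h. Viability was read as CellTiter-Glo luminescence. Primary runs used MIPE at 11 points (0.78 nM-46 µM) and NPC at 8 points (0.59 nM-46 µM); follow-ups used 11 points.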

A short description of assay [7]: qHTS of pediatric cancer cell lines to identify multiple opportunities for drug repurposing: Primary screen for SK-N-SH cells (AID 1347098). Further: nearly all actives have a fitted effect of over 65% in size. Further: potency means the concentration at half of the fitted maximal effect. In outline:
(§3)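 Cells (500-1,000/well) rested 5 h, then received compounds for 48 h; metabolically active cells were measured by CellTiter-Glo luminescence. Final concentrations spanned up to 46 µM (MIPE, 11-point) or 0.59 nM-46 µM (NPC, 8-point) in primary screens, 11-point in follow-ups.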

Assay [8] is described as follows: qHTS of pediatric cancer cell lines to identify multiple opportunities for drug repurposing: Primary screen for NB1643 cells (AID 1347099). Further: nearly all actives have a fitted effect of over 50% in size. In outline: as §1
The nature of assay [9]: qHTS of pediatric cancer cell lines to identify multiple opportunities for drug repurposing: Primary screen for LAN-5 cells (AID 1347100). Further: potency means the concentration at half of the fitted maximal effect. In outline: as §2
Assay [10] is described as follows: qHTS of pediatric cancer cell lines to identify multiple opportunities for drug repurposing: Primary screen for BT-12 cells (AID 1347101). Further: nearly all actives have a fitted effect of over 25% in size. Further: potency means the concentration at half of the fitted maximal effect. In outline: as §3
The nature of assay [11]: qHTS of pediatric cancer cell lines to identify multiple opportunities for drug repurposing: Primary screen for Rh18 cells (AID 1347102). Further: nearly all actives have a fitted effect of over 65% in size. Summed up: as §2
Assay [12] in a line: qHTS of pediatric cancer cell lines to identify multiple opportunities for drug repurposing: Primary screen for OHS-50 cells (AID 1347103). Further: nearly all actives have a fitted effect of over 40% in size. Further: potency means the concentration at half of the fitted maximal effect. In outline: as §3
Assay [13] in a line: qHTS of pediatric cancer cell lines to identify multiple opportunities for drug repurposing: Primary screen for MG 63 (6-TG R) cells (AID 1347105). Further: nearly all actives have a fitted effect of over 50% in size. Summed up: as §1
The nature of assay [14]: qHTS of pediatric cancer cell lines to identify multiple opportunities for drug repurposing: Primary screen for Rh30 cells (AID 1347107). Further: series mostly up to about 46 µM; nearly all actives have a fitted effect of over 75% in size. Summed up: as §2
Assay [15] can be described thus: qHTS of pediatric cancer cell lines to identify multiple opportunities for drug repurposing: Primary screen for Rh41 cells (AID 1347108).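 Further: series mostly up to about 46 µM; luminescence drop marks cytotoxic hits; nearly all actives have a fitted effect of over 70% in size.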 Summed up:
as §1

Assay [16] is described as follows: qHTS of pediatric cancer cell lines to identify multiple opportunities for drug repurposing: Primary screen for Saos-2 cells (AID 1347097). Further: nearly all actives have a fitted effect of over 40% in size. Summed up:
as §1

Assay [17] can be described thus: qHTS of pediatric cancer cell lines to identify multiple opportunities for drug repurposing: Primary screen for RD cells (AID 1347104). Further: nearly all actives have a fitted effect of over 55% in size. Further: potency means the concentration at half of the fitted maximal effect. Summed up:
as §1

The nature of assay [18]: qHTS of pediatric cancer cell lines to identify multiple opportunities for drug repurposing: Primary screen for control Hh wild type fibroblast cells (AID 1347106).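 Further: series mostly up to about 46 µM; a drop in luminescence marks cytotoxicity and a rise apparent proliferation; nearly all actives have a fitted effect of over 55% in size.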 In outline:
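Viability after 48 h compound treatment at 37C, 500-1,000 cells/well, read as ATP luminescence with CellTiter-Glo. Primary screens used 11-point (MIPE, 0.78 nM-46 µM) or 8-point (NPC, 0.59 nM-46 µM) final concentrations; follow-up screens used 11-point dilutions.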

A short description of assay [19]: qHTS of pediatric cancer cell lines to identify multiple opportunities for drug repurposing: Confirmatory screen for NB1643 cells (AID 1347109). Further: nearly all actives have a fitted effect of over 45% in size. In outline: as §2
Assay [20] in a line: qHTS of pediatric cancer cell lines to identify multiple opportunities for drug repurposing: Confirmatory screen for A673 cells (AID 1347110).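 Further: potency means the concentration at half of the fitted maximal effect; cells exposed to compound for 48 h before the viability read; nearly all actives have a fitted effect of over 65% in size.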 In outline:
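qHTS titration format: primary MIPE 0.78 nM-46 µM (11 pts), NPC 0.59 nM-46 µM; confirmation 11 pts. 48 h, CTG luminescence.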

As to `CC(C)NCC(O)COc1ccc(CCOCC2CC2)cc1` (stereo unspecified), the Potency result in assay [1], in assay [2], in assay [3], in [4], in assay [5] and in [6] was “inactive” throughout. In addition, the Potency result in [7], in [8], in [9], in assay [10], in assay [11] and in assay [12] was “inactive” in each case. The Potency entry in [13] and in assay [15] was “inactive” each time. For the same molecule, the molecule was called inactive in [14].

For the molecule `O=C(c1ccc(F)cc1)C1CCN(CCn2c(=O)[nH]c3ccccc3c2=O)CC1`, the Potency result in assay [1], in assay [2], in [3], in assay [4], in assay [5] and in assay [16] was “inactive” each time. The Potency result in [7], in assay [9], in assay [10], in assay [11], in [12] and in assay [13] was “inactive” throughout. In addition, in assay [15], the Potency result was “inactive”. The call in assay [14] was inactive.

On to `CN(CCOc1ccc(NS(C)(=O)=O)cc1)CCc1ccc(NS(C)(=O)=O)cc1`, for which the Potency result in assay [1], in assay [2], in [3], in assay [4], in assay [5] and in assay [6] was “inactive” in each case. In addition, the Potency entry in [7], in assay [8], in assay [9], in [10], in [11] and in [12] was “inactive” in each case. Moreover, the Potency result in assay [17], in assay [13], in [18] and in assay [15] was “inactive” each time.

Take `CN(C)C(=N)N=C(N)N`: the Potency entry in assay [1], in [2], in assay [3], in assay [4], in assay [5] and in [16] was “inactive” throughout. Besides, the Potency result in [7], in assay [8], in [9], in assay [10], in [11] and in assay [12] was “inactive” throughout. Further, the Potency entry in assay [13] and in [15] was “inactive” each time.

For `COc1cc2nc(N3CCN(C(=O)c4ccco4)CC3)nc(N)c2cc1OC`, the Potency result in [1], in [5], in [13], in [18] and in assay [15] was “inactive” throughout. Besides, the Potency in assay [2] was 14.8 µM (active); in [3], 11.8 µM (active); in assay [4], 24.3 µM (active); in [7], 27.1 µM (active); in assay [9] it was 14.8 µM (active); in assay [10], 9.53 µM (active).

Consider `CCc1cccc2c3c([nH]c12)C(CC)(CC(=O)O)OCC3` (stereo unspecified), for which the Potency entry in assay [1], in assay [2], in [3], in assay [4], in [5] and in assay [16] was “inactive” each time. Besides, the Potency entry in [7], in [9], in assay [10], in assay [11], in [12] and in assay [17] was “inactive” in each case. Moreover, the Potency entry in [13], in [18] and in [15] was “inactive” in each case. The molecule was called inactive in assay [14].

Turning to `CC(C)Cc1ccc(C(C)C(=O)O)cc1` (stereo unspecified), the Potency result in assay [1], in [2], in assay [3], in assay [5], in [6] and in [7] was “inactive” throughout. Also, the Potency result in [8], in assay [9], in assay [10], in [11], in assay [12] and in [13] was “inactive” each time. Also, the Potency result in assay [18], in assay [15] and in assay [19] was “inactive” in each case. Further, the molecule was classed as inactive in [14]. Besides, the Potency in assay [20] was 6.57 µM (active).

Turning to `CC1(C)O[C@H]2CC(=O)OC[C@]23[C@H]2CC[C@@]4(C)[C@H](c5ccoc5)OC(=O)[C@H]5O[C@]54[C@]2(C)C(=O)C[C@@H]13`, the Potency result in assay [1], in assay [2], in [3], in [4], in [5] and in assay [6] was “inactive” each time. Moreover, the Potency result in assay [16], in assay [7], in assay [9], in assay [10], in assay [11] and in assay [12] was “inactive” throughout. Moreover, the Potency result in [13], in [18] and in [15] was “inactive” in each case.

Regarding `Cc1ccccc1N1C(=O)c2cc(S(N)(=O)=O)c(Cl)cc2NC1C` (stereo unspecified), the Potency entry in assay [1], in [2], in assay [4], in assay [5], in assay [6] and in [7] was “inactive” in each case. Moreover, the Potency entry in [8], in assay [9], in assay [10], in assay [11], in assay [12] and in assay [17] was “inactive” in each case. For the same molecule, the Potency entry in assay [13], in assay [18] and in assay [15] was “inactive” throughout. For the same molecule, in assay [14], the result was inactive.

As to `CN1CCC(=C2c3ccccc3C=Cc3ccccc32)CC1`, the Potency result in [1], in assay [5], in assay [13], in assay [18] and in assay [15] was “inactive” in each case. For the same molecule, the Potency in assay [2] is 18.7 µM (active); in [7], 24.1 µM (active); in assay [12] it was 13.8 µM (active) and 19.3 µM (active).

`Cc1cc(C(C)(C)C)c(O)c(C)c1CC1=NCCN1`: the Potency entry in assay [1], in [2], in [4], in assay [5], in assay [7] and in [8] was “inactive” throughout. Further, the Potency entry in assay [9], in [10], in assay [11], in assay [12], in [13] and in assay [18] was “inactive” throughout. In [15], the Potency result is “inactive”.

For the molecule `CCC1(C)CC(=O)NC1=O` (stereo unspecified), the Potency result in assay [1], in [2], in assay [4], in [5], in [16] and in assay [7] was “inactive” throughout. The Potency entry in assay [8], in [9], in [10], in assay [11], in assay [12] and in assay [13] was “inactive” in each case. In addition, the Potency result in assay [18] and in assay [15] was “inactive” in each case. In addition, the call in assay [14] was inactive.

For `OCCN1CCN(CCCN2c3ccccc3Sc3ccc(C(F)(F)F)cc32)CC1`, the Potency in [1] is 20.9 µM (active); in [2] it was 18.7 µM (active); in assay [4] it was 13.7 µM (active); in assay [7], 21.5 µM (active) and 19.4 µM (active); in assay [10] it was 27.3 µM (active); in [12], 24.3 µM (active) and 27.6 µM (active). Besides, in assay [17], the Potency was 18.7 µM (active). Further, the Potency result in [15] was “inactive”.

Turning to `CC(=O)OCC(CCn1cnc2cnc(N)nc21)COC(C)=O`, the Potency entry in assay [1], in assay [2], in assay [4], in assay [5], in assay [16] and in [7] was “inactive” each time. Also, the Potency result in assay [8], in assay [9], in assay [10], in assay [11], in assay [12] and in assay [13] was “inactive” throughout. Besides, in assay [15], the Potency result is “inactive”.
